Compound activity deposited in PubChem BioAssay by National Center for Advancing Translational Sciences (NCATS).
Hits are enriched below; roughly 4.7% of the tested compounds scored in any of these assays.
D1 PAM = potentiators of human D1 dopamine receptor; HEK293 TREx D1 cells, calcium flux, dopamine EC20 potentiation; potentiation, % at 10 µM; 360,000 compounds, 0.036% hits; AID 504651; in the data active means potentiation above about 30%
D1 antagonist = antagonists of human D1 dopamine receptor; activity change, negative = inhibition, % at 10 µM; HEK293 TREx D1 cells, calcium flux, dopamine EC80; stronger effect = lower value; 360,000 compounds, 3.2% hits; P21728; in the data active means activity change below about -30%
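Inducible Hek293 Trex D1 cells (tetracycline, overnight, 30 C). Calcium dye 30–90 min RT. Antagonist mode: EC80 dopamine added after 180 s compound read.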
TRHR PAM = TRH receptor (human) allosteric enhancement; 360,000 compounds, 0.66% hits; enhancement, % at 2 µM; P34981; TRHR cells, fluo-8 calcium fluorescence, EC20 TRH enhancement; in the data active means enhancement above about 30%
Target sequence (P34981 whole entry, looked up): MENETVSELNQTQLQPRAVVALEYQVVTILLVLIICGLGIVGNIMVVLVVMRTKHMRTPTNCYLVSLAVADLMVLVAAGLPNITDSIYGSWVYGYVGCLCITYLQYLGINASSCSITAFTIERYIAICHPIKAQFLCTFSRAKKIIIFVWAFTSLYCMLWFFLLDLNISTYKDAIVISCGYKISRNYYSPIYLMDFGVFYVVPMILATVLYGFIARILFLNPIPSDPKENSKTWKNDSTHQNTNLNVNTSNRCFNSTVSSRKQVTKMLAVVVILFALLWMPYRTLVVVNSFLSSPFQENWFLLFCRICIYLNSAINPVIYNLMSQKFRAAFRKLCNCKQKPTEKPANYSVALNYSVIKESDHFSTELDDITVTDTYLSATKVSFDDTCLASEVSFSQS
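TRHR-expressing cells loaded with fluo-8 calcium dye were read kinetically (ex 480/em 530) during compound addition, then stimulated with an EC20 of TRH (10 nM final). Enhancement of the Gq-mediated intracellular calcium response was scored.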
TRHR ag = TRH receptor (human) agonism. TRHR cells, calcium flux fluo-8, FDSS agonist mode. activation, % at 2 µM. 360,000 compounds, 0.18% hits
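Steps: seed TRHR cells overnight; add fluo-8 no-wash Ca dye, RT 30 min–1.5 h; record 10 s baseline; pin-transfer compounds; monitor fluorescence 1 cycle/s for the agonist window. Calcium increases flag candidate agonists.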
D1 agonist = human D1 receptor agonism; P21728; HEK293 T-REx D1 cells, calcium flux, agonist mode; activation, % at 2 µM; 360,000 compounds, 1% hits; AID 504660
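Agonism was scored from calcium flux recorded over 180 s (1 read/s) after pintool compound addition, following a 10-cycle baseline. Cells were inducible force-coupled HEK293 TREx D1, plated overnight at 30 C and loaded with no-wash calcium dye.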
Large screens that a line does not name were inactive; ! = not confirmed by another sample. Unless noted, no stated cut-off is given here; in the data, active means activation above about 30%; inactive means the rest.

CC/C(=N\NC(=O)Cc1ccc(Br)cc1)c1cccs1	none
CCc1ccccc1NC(=O)CSC1=Nc2ccccc2C2=NC(Cc3ccccc3)C(=O)N12 (stereo unspecified)	none
CCOc1ccc(-c2cc(NC(=O)c3c(F)cccc3F)c(C(=O)O)s2)cc1	D1 antagonist -49
CC(Oc1ccc(-c2ccccc2)cc1)C(=O)N/N=C/c1cccnc1 (stereo unspecified)	D1 antagonist -35.8
Cc1ccc(NC(=S)NC2CC3CCC(C2)N3Cc2ccco2)cc1C (stereo unspecified)	D1 antagonist -89
Cc1ccc2c(=O)c(C(=O)c3ccccc3)cn(CC(=O)Nc3ccccc3C)c2n1	none
N#CC(C#N)=C1C=C2C=C(N3CCCCC3)CCC2CC1 (stereo unspecified)	TRHR ag 248.7, D1 agonist 671.3
Cc1ccc(OCc2nc3ccccc3n2CCOc2ccc(Cl)cc2)cc1	D1 agonist 41
Cc1c(C(=O)N2CCCCC2)c(S(=O)(=O)N2CCN(c3ccc(Cl)cc3)CC2)c(C)n1C	D1 antagonist -32.4
Cc1ccc(Sc2ccc(N3CCCC(C(=O)Nc4ccc(Br)cc4)C3)nn2)cc1 (stereo unspecified)	none
CCOC(=O)C1(N(CC)CC)Sc2cc(C)ccc2NC1=O (stereo unspecified)	none
CN(C)C(=O)CSc1nnc(CCCCCNC(=O)OC(C)(C)C)o1	none
CCOC(=O)Cc1csc(NC(=O)Nc2cccc(OC)c2)n1	D1 antagonist -33
O=C(COC(=O)C12CC3CC(CC(C3)C1)C2)Nc1nccs1	D1 antagonist -34.4
O=C(CCc1ccccc1)NCCc1csc(-c2cccc(F)c2)n1	none
Cc1ccc(-c2noc(-c3ccc(N4CCCCC4C)c([N+](=O)[O-])c3)n2)cc1 (stereo unspecified)	none
CC(C)CCN1CCN(Cc2cccn2-c2cccnc2)CC1CCO (stereo unspecified)	D1 agonist 30
COc1ccc(-c2nn(-c3ccccc3)cc2C(=O)NC(=S)N2CCOCC2)cc1OC	D1 antagonist -38.6
COc1ccc(C2C(C(=O)c3cccs3)=C(O)C(=O)N2c2nncs2)cc1 (stereo unspecified)	TRHR ag 36, D1 agonist 67
COc1ccc([N+](=O)[O-])cc1/C=N/NC(=O)CNC(=O)C(c1ccccc1)c1ccccc1	D1 antagonist -32.1
CC[C@@H](C(=O)[C@@H](C)[C@@H](O)[C@H](C)CCc1ccc(C)c(O)c1C(=O)O)[C@H]1O[C@](CC)([C@H]2CC[C@](O)(CC)[C@H](C)O2)C[C@@H]1C	D1 antagonist -64.4, TRHR PAM 40.2, TRHR ag 99.9, D1 agonist 207.2
CC(NC(=O)COC(=O)c1ccc(N(C)C)cc1)c1ccccc1 (stereo unspecified)	D1 antagonist -70
Cc1cn2c(=O)cc(COc3ccc(NC(=O)c4cccc(F)c4)cc3)nc2s1	D1 antagonist -41
Cc1ccc(C(=O)Nc2cnc3ccccc3c2)cc1	none
O=C(Nc1ccc2ncccc2c1)Nc1ccc2ncccc2c1	D1 antagonist -35.6
N#CC1CC(c2ccc([N+](=O)[O-])cc2)=NN1c1ccc([N+](=O)[O-])cc1 (stereo unspecified)	D1 agonist 34
O=c1cc(-c2ccc(O)c(O)c2)oc2cc(O)cc(O)c12	none
Cc1ccc(NC(=O)N(Cc2nc3ccccc3c(=O)[nH]2)Cc2cccs2)cc1	D1 antagonist -46
CCOC(=O)C(NC(=O)Nc1ccc(Cl)cn1)(Oc1ccccc1)C(F)(F)F (stereo unspecified)	none
CCc1nnc(NC(=O)CSc2nnc(CNc3cccc(C)c3)n2-c2ccccc2)s1	D1 antagonist -30.7
COC(=O)c1ccc(NC(=O)CN(C)S(=O)(=O)c2ccc3c(c2)CCCC(=O)N3)cc1	none
CSc1ncc(C(=O)Nc2ccc(C)c(Cl)c2)c(-c2ccccc2)n1	none
c1ccc(-n2nnnc2SCCCSc2nc3ccccc3s2)cc1	TRHR PAM 34
CC(=O)c1ccc(NC(=O)Cn2c(=O)n(Cc3ccco3)c(=O)c3sc4ccccc4c32)cc1	none
CC1(C)C2CCC(C2)C1C/C=N/NC(N)=S (stereo unspecified)	TRHR PAM 33
Cc1ccc(NC(=O)Nc2ccno2)cc1	D1 antagonist -36.8
CN(Cc1ccccc1F)C(=O)CCNC(=O)c1ccc(C(C)(C)C)cc1	none
COc1cccc(CNC(C)(C)CO)c1OCc1ccc(Cl)cc1	none (no result: D1 PAM)
Cc1nn(-c2ccccc2)c(Cl)c1C(=O)OC(C)C(=O)Nc1ccc2c(c1)OCO2 (stereo unspecified)	D1 antagonist -70.7
O=C1[C@@H]2C(c3ccc(F)cc3)=NO[C@@H]2C(=O)N1Cc1ccccc1	none
Cc1ccc(O)c(NC(=O)CCSc2nc(-c3ccco3)cc(C(F)(F)F)n2)c1	none
COc1ccc(NC(=O)CCC(=O)c2cccs2)cc1Cl	none
Cc1ccc(CNC(=O)COC(=O)c2ccc(S(=O)(=O)N3CCCC3)cc2)cc1	D1 antagonist -30
COc1ccc(/C(C)=N/NC(=O)Cn2nc([N+](=O)[O-])cc2C)cc1	none
COc1ccc(Nc2cc(C(=O)NCCCN3CCOCC3)c3ccccc3n2)c(OC)c1	none
Brc1ccc2[nH]ncc2c1	D1 antagonist -32
COc1ccc(N2CCN(S(=O)(=O)CCNC(=O)c3ccco3)CC2)cc1	none
CC1=C(C(=O)Nc2cc(C)cc(C)c2)C2(CCCCC2)OC1=O	none
O=C(C1CC1)N1CCc2cc(S(=O)(=O)N3CCOCC3)ccc21	none
COc1cccc(NC(=O)Nc2cc(C)ccc2OC)c1	none
CCCCn1cc(S(=O)(=O)c2ccc(OC)cc2)c(=O)c2cc(F)c(N3CCCC3)cc21	none
COc1ccc(-c2nnc(-c3cccnc3)o2)cc1OC	none
CC1CC(C)CN(C(=O)COC(=O)c2ccc3ccccc3n2)C1 (stereo unspecified)	D1 antagonist -37
COc1ccc(OC)c(NS(=O)(=O)c2ccc(-c3cc(C)no3)s2)c1	none
CC(C)C[C@H](NC(=O)c1nc[nH]c1C(=O)NC(c1ccccc1)c1ccccc1)C(=O)OC(C)(C)C	D1 antagonist -33
O=C(CCSCc1cccc(Cl)c1)NCc1ccc(F)cc1Cl	none
CN1CCN(CCCC(=O)c2ccc(F)cc2)CC1	none
COc1ccc(C(=O)Nn2c(C)nnc2-n2nc(C)cc2C)cc1OC	D1 antagonist -31.0
O=c1[nH]cc(COCC(F)CCl)c(=O)[nH]1 (stereo unspecified)	none
CC[n+]1c(/C=C/N(C)c2ccccc2)oc2ccc(Cl)cc21	none
O=C(CSc1ncccn1)N/N=C/c1cccc(OC2CSC2)c1	D1 antagonist -36
CC1=C(c2ccc(C(C)C)cc2)S(=O)(=O)N=C1N1CCC(C(=O)NCCc2ccco2)CC1	none
CC1Cn2c(C(=O)NCc3cccc(Br)c3)cc3cccc(c32)S1 (stereo unspecified)	none
CC(=O)c1ccc(N2CCN(c3ncnc4onc(-c5ccc(Cl)cc5)c34)CC2)cc1	none
CCOc1ccc(NC(=O)CCC(=O)NNS(=O)(=O)c2ccccc2[N+](=O)[O-])cc1	TRHR ag 102.1, D1 agonist 224.0
CCOc1ccc(C2NC(=O)c3ccccc3O2)cc1OCC (stereo unspecified)	none
CSc1ncccc1C(=O)NNC(=O)c1ccc(NS(=O)(=O)c2cccs2)cc1	D1 antagonist -45
CC(C)(NC(=O)c1cc(Cl)c2ccccc2c1O)C(=O)O	D1 antagonist -30.5
CNC(=O)c1cc(S(=O)(=O)N2CC(C)OC(C)C2)ccc1N1CCCCC1 (stereo unspecified)	TRHR PAM 41
COc1ccc(CNC(=O)c2ccc(NC(=O)C3=CSCCO3)cc2)cc1	TRHR PAM 34
